# According to paper PMC7862700, “An all-to-all approach to the identification of sequence-specific readers for epigenetic DNA modifications on cytosine”:
# Columns and labels:
# Experiment in all cases: DAPPL (digital affinity profiling via proximity ligation, sequencing); 10 mM Tris-HCl pH 7.5, 50 mM NaCl, 1 mM DTT, 4% glycerol, room temperature, 30 min; GST-TFs on glutathione beads, 16-mer random dsDNA library, 0.1% formaldehyde crosslink after washing; high values mean tight binding
# Details in all cases: protein: recombinant; tags: N-terminal GST; dsDNA, one strand shown
# ERF = target: T1, ERF (Homo sapiens, UniProt P50548 1-548)
# T1 sequence: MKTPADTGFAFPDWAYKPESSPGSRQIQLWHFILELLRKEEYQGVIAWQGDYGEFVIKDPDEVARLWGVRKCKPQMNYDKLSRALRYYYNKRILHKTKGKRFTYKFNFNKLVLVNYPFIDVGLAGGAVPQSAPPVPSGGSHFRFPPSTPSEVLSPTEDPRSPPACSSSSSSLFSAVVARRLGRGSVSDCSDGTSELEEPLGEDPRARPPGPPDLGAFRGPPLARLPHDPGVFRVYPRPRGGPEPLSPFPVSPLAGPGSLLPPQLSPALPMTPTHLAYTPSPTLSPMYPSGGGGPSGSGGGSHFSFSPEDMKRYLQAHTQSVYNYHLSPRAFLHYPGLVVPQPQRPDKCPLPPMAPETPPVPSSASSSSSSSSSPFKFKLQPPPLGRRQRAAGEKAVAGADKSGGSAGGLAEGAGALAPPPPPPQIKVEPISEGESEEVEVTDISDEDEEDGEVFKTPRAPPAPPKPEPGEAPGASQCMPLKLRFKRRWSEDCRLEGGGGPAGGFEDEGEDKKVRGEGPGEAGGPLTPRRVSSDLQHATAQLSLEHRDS
# In short: (§1)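 Human transcription factors were made in yeast as GST fusions, captured on glutathione beads and barcoded with DNA. With a tag-only sample included, the pool was incubated with 200 nmole of a random double-stranded 16-mer DNA library in Tris/NaCl/DTT/glycerol buffer at room temperature for 30 min, then crosslinked with 0.1% formaldehyde after washing, ligated by proximity, amplified and sequenced. For binding signal, each hexamer's read frequency for a factor is divided by its frequency for the tag-only sample.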
# ETV3L = target: T2, ETV3L (Homo sapiens, UniProt Q6ZN32 1-361)
# T2 sequence: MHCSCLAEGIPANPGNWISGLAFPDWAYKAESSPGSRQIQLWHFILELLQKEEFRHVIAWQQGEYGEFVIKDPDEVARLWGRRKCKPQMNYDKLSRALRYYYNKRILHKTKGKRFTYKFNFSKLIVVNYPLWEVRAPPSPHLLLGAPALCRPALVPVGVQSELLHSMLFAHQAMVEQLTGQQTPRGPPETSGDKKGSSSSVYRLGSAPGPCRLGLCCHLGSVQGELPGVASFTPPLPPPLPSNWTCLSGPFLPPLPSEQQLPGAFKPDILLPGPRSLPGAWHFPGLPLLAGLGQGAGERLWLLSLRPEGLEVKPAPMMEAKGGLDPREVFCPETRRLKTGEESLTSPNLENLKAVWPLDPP
# In short: as §1
# ETS2 = target: T3, ETS2 (Homo sapiens, UniProt P15036 1-469)
# T3 sequence: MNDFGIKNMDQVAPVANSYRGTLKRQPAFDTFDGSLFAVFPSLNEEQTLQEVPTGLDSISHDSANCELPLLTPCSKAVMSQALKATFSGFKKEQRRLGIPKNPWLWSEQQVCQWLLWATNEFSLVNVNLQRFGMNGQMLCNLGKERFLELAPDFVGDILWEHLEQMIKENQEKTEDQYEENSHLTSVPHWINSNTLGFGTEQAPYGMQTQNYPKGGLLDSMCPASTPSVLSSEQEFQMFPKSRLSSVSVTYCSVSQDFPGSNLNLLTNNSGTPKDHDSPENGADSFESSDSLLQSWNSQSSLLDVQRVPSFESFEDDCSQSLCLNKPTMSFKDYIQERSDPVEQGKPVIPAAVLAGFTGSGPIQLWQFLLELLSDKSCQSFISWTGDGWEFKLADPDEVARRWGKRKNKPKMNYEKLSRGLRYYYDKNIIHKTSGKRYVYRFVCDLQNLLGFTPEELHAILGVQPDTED
# In short: as §1
# SPDEF = target: T4, SPDEF (Homo sapiens, UniProt O95238 1-335)
# T4 sequence: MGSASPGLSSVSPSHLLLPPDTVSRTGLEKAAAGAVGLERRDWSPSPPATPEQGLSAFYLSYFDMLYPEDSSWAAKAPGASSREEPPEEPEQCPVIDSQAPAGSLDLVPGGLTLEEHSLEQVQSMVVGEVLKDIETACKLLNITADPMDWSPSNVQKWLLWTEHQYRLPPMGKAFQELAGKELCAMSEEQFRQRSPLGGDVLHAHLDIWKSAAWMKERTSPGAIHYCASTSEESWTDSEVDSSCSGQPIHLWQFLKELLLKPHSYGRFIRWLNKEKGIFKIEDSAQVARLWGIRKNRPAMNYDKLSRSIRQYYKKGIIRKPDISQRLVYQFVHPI
# In short: as §1
# ETV7 = target: T5, ETV7 (Homo sapiens, UniProt Q9Y603 1-341)
# T5 sequence: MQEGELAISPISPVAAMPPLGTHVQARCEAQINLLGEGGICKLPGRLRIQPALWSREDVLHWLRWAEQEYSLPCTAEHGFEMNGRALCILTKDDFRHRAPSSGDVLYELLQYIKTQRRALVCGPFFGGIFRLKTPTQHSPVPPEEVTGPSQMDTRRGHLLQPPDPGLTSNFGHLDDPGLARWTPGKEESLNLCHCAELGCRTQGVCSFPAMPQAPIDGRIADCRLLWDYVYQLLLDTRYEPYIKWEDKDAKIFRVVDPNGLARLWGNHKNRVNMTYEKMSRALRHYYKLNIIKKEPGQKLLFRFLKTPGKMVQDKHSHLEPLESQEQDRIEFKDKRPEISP
# In short: as §1
# ELF5 = target: T6, ELF5 (Homo sapiens, UniProt Q9UKW6-2 1-255)
# T6 sequence: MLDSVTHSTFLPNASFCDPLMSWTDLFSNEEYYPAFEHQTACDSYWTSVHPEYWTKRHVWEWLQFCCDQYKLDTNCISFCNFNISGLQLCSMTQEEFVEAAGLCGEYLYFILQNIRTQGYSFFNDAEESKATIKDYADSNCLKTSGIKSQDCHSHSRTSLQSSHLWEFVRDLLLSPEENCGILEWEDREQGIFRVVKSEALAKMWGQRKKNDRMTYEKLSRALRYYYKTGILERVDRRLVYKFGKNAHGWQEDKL
# In short: as §1
# ETV3 = target: T7, ETV3 (Homo sapiens, UniProt P41162-2 1-143)
# T7 sequence: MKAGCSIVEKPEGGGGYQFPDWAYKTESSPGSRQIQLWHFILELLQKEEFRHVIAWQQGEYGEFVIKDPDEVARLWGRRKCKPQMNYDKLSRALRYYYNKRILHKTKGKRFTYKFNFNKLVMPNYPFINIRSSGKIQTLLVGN
# In short: as §1
# ETV6 = ETV6 (Homo sapiens, UniProt P41212 1-452)
# In short: as §1
# ETV6, sequence (P41212 whole entry): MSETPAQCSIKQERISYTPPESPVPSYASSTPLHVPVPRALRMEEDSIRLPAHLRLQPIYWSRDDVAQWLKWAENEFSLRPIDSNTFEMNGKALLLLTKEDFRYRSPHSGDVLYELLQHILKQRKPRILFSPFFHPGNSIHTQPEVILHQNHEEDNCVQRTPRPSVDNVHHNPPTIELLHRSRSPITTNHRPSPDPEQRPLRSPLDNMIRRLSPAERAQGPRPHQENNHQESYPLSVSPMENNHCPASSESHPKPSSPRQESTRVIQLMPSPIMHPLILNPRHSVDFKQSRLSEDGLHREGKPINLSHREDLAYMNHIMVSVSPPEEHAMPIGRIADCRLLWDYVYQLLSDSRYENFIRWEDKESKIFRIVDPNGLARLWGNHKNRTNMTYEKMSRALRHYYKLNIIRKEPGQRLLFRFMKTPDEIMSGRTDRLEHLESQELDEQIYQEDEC
Sequence,binding signal (ERF),binding signal (ETV3L),binding signal (ETS2),binding signal (SPDEF),binding signal (ETV7),binding signal (ELF5),binding signal (ETV3),binding signal (ETV6)
CTTCGG,"1.68 fold enrichment (6-mer frequency, TF over GST control)","1.42 fold enrichment (6-mer frequency, TF over GST control)","1.48 fold enrichment (6-mer frequency, TF over GST control)","1.36 fold enrichment (6-mer frequency, TF over GST control)","1.39 fold enrichment (6-mer frequency, TF over GST control)","1.41 fold enrichment (6-mer frequency, TF over GST control)","1.55 fold enrichment (6-mer frequency, TF over GST control)","1.27 fold enrichment (6-mer frequency, TF over GST control)"
CTTCTT,"1.53 fold enrichment (6-mer frequency, TF over GST control)","1.59 fold enrichment (6-mer frequency, TF over GST control)","1.35 fold enrichment (6-mer frequency, TF over GST control)","1.54 fold enrichment (6-mer frequency, TF over GST control)","1.44 fold enrichment (6-mer frequency, TF over GST control)","1.65 fold enrichment (6-mer frequency, TF over GST control)","1.6 fold enrichment (6-mer frequency, TF over GST control)","1.64 fold enrichment (6-mer frequency, TF over GST control)"
TGCGAT,"1.24 fold enrichment (6-mer frequency, TF over GST control)","1.27 fold enrichment (6-mer frequency, TF over GST control)","1.14 fold enrichment (6-mer frequency, TF over GST control)","1.15 fold enrichment (6-mer frequency, TF over GST control)","1.23 fold enrichment (6-mer frequency, TF over GST control)","1.11 fold enrichment (6-mer frequency, TF over GST control)","1.23 fold enrichment (6-mer frequency, TF over GST control)","1.16 fold enrichment (6-mer frequency, TF over GST control)"
AATGGC,"1.25 fold enrichment (6-mer frequency, TF over GST control)","1.3 fold enrichment (6-mer frequency, TF over GST control)","1.39 fold enrichment (6-mer frequency, TF over GST control)","1.29 fold enrichment (6-mer frequency, TF over GST control)","1.32 fold enrichment (6-mer frequency, TF over GST control)","1.44 fold enrichment (6-mer frequency, TF over GST control)","1.41 fold enrichment (6-mer frequency, TF over GST control)","1.51 fold enrichment (6-mer frequency, TF over GST control)"
TATCAT,"1.14 fold enrichment (6-mer frequency, TF over GST control)","1.21 fold enrichment (6-mer frequency, TF over GST control)","1.13 fold enrichment (6-mer frequency, TF over GST control)","1.09 fold enrichment (6-mer frequency, TF over GST control)","1.1 fold enrichment (6-mer frequency, TF over GST control)","1.15 fold enrichment (6-mer frequency, TF over GST control)","1.21 fold enrichment (6-mer frequency, TF over GST control)","1.05 fold enrichment (6-mer frequency, TF over GST control)"
TCGACC,"1.31 fold enrichment (6-mer frequency, TF over GST control)","1.33 fold enrichment (6-mer frequency, TF over GST control)","1.24 fold enrichment (6-mer frequency, TF over GST control)","1.37 fold enrichment (6-mer frequency, TF over GST control)","1.21 fold enrichment (6-mer frequency, TF over GST control)","1.28 fold enrichment (6-mer frequency, TF over GST control)","1.27 fold enrichment (6-mer frequency, TF over GST control)","1.3 fold enrichment (6-mer frequency, TF over GST control)"
CATCCC,"1.2 fold enrichment (6-mer frequency, TF over GST control)","1.26 fold enrichment (6-mer frequency, TF over GST control)","1.33 fold enrichment (6-mer frequency, TF over GST control)","1.47 fold enrichment (6-mer frequency, TF over GST control)","1.2 fold enrichment (6-mer frequency, TF over GST control)","1.44 fold enrichment (6-mer frequency, TF over GST control)","1.16 fold enrichment (6-mer frequency, TF over GST control)","1.24 fold enrichment (6-mer frequency, TF over GST control)"
ATCCTT,"1.56 fold enrichment (6-mer frequency, TF over GST control)","1.58 fold enrichment (6-mer frequency, TF over GST control)","1.47 fold enrichment (6-mer frequency, TF over GST control)","2.13 fold enrichment (6-mer frequency, TF over GST control)","1.49 fold enrichment (6-mer frequency, TF over GST control)","2.26 fold enrichment (6-mer frequency, TF over GST control)","1.84 fold enrichment (6-mer frequency, TF over GST control)","1.68 fold enrichment (6-mer frequency, TF over GST control)"
ATAGTA,"1.23 fold enrichment (6-mer frequency, TF over GST control)","1.11 fold enrichment (6-mer frequency, TF over GST control)","1.06 fold enrichment (6-mer frequency, TF over GST control)","1.07 fold enrichment (6-mer frequency, TF over GST control)","1.3 fold enrichment (6-mer frequency, TF over GST control)","1.13 fold enrichment (6-mer frequency, TF over GST control)","1.15 fold enrichment (6-mer frequency, TF over GST control)","1.25 fold enrichment (6-mer frequency, TF over GST control)"
